Reference: PubChem BioAssay AID1159580 (chemical genetic matrix, 2015)
The campaign covered roughly 5,500 compounds. About 2,000 (36%) were called active. Inconclusive results (about 18%) are left out. No stated cut-off is given here; in the data, active means normalized growth mostly below about 0.91 (no sharp cut-off); inconclusive means no clear call, values can overlap the other calls; inactive means mostly above about 0.92. The list shows a part of the results.

Assay: chemical genetic growth profiling, strain panel (AID 1159580);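 further: tested at 20 µM; growth read once vehicle control cultures reached saturation at 30 °C; 1 = growth at the plate median or of vehicle wells; lower values mean less growth of the strain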
Details: S. cerevisiae deletion strains, growth OD
[1] = locus YAR019C, strain CDC15, hits give low values
[2] = locus YBL105C, strain PKC1, hits give low values
[3] = locus YBR135W, strain CKS1, hits give low values
[4] = locus YBR136W, strain MEC1, hits give low values
[5] = locus YBR160W, strain CDC28, hits give low values
[6] = locus YDL017W, strain CDC7, hits give low values
[7] = locus YDL028C, strain MPS1, hits give low values
[8] = locus YDL101C, strain DUN1, hits give low values
[9] = locus YDL108W, strain KIN28, hits give low values
[10] = locus YDL132W, strain cdc53, hits give low values
[11] = locus YDL214C, strain PRR2, hits give low values
[12] = locus YDR052C, strain DBF4, hits give low values
[13] = locus YDR054C, strain cdc34, hits give low values
[14] = locus YDR226W, strain ADK1, hits give low values
[15] = locus YDR477W, strain SNF1, hits give low values
[16] = locus YER123W, strain YCK3, hits give low values
[17] = locus YER133W, strain GLC7, hits give low values
[18] = locus YFL009W, strain cdc4, hits give low values
[19] = locus YFL029C, strain CAK1, hits give low values
[20] = locus YFR003C, strain YPI1, hits give low values
[21] = locus YFR019W, strain FAB1, hits give low values
[22] = locus YFR028C, strain CDC14, hits give low values
[23] = locus YGR040W, strain KSS1, hits give low values
[24] = locus YGR052W, strain FMP48, hits give low values
[25] = locus YGR092W, strain DBF2, hits give low values
[26] = locus YHR030C, strain SLT2, hits give low values
[27] = locus YHR079C, strain IRE1, hits give low values
[28] = locus YHR082C, strain KSP1, hits give low values
[29] = locus YHR205W, strain SCH9, hits give low values
[30] = locus YIL147C, strain SLN1, hits give low values
[31] = locus YJL095W, strain BCK1, hits give low values
[32] = locus YJL128C, strain PBS2, hits give low values
[33] = locus YJL157C, strain FAR1, hits give low values
[34] = locus YJR016C, strain ILV3, hits give low values
[35] = locus YJR066W, strain TOR1 (second series), hits give low values
[36] = locus YJR066W, strain TOR1, hits give low values
[37] = locus YKL048C, strain ELM1, hits give low values
[38] = locus YKL067W, strain YNK1, hits give low values
[39] = locus YKL101W, strain HSL1, hits give low values
[40] = locus YKL193C, strain SDS22, hits give low values
[41] = locus YKL203C, strain TOR2, hits give low values
[42] = locus YLR113W, strain HOG1, hits give low values
[43] = locus YLR133W, strain CKI1, hits give low values
[44] = locus YLR403W, strain SFP1, hits give low values
[45] = locus YML070W, strain DAK1, hits give low values
[46] = locus YMR001C, strain CDC5, hits give low values
[47] = locus YMR205C, strain PFK2 (second series), hits give low values
[48] = locus YMR277W, strain FCP1, hits give low values
[49] = locus YNL006W, strain LST8, hits give low values
[50] = locus YNL020C, strain ARK1, hits give low values
[51] = locus YNL161W, strain CBK1, hits give low values
[52] = locus YNL183C, strain NPR1, hits give low values
[53] = locus YNL207W, strain RIO2, hits give low values
[54] = locus YNL222W, strain SSU72, hits give low values
[55] = locus YNL307C, strain MCK1 (second series), hits give low values
[56] = locus YOL078W, strain AVO1, hits give low values
[57] = locus YOL136C, strain PFK27, hits give low values
[58] = locus YOR061W, strain CKA2, hits give low values
[59] = locus YOR119C, strain RIO1, hits give low values
[60] = locus YOR231W, strain MKK1, hits give low values
[61] = locus YOR329C, strain SCD5, hits give low values
[62] = locus YPL031C, strain PHO85, hits give low values
[63] = locus YPL153C, strain RAD53, hits give low values
[64] = locus YPL204W, strain HRR25, hits give low values
[65] = locus YPL209C, strain IPL1, hits give low values
[66] = locus YPL256C, strain CLN2, hits give low values
[67] = locus YPR025C, strain CCL1, hits give low values
[68] = locus YPR106W, strain ISR1, hits give low values
[69] = locus YPR111W, strain DBF20, hits give low values
[70] = strain NNK1, hits give low values
[71] = strain TSCII, hits give low values
[72] = locus YAL013W, strain DEP1, hits give low values
[73] = locus YBR229C, strain ROT2, hits give low values
[74] = locus YDL134C, strain PPH21, hits give low values
[75] = locus YDR150W, strain NUM1, hits give low values
[76] = locus YEL061C, strain CIN8, hits give low values
[77] = locus YGR078C, strain PAC10, hits give low values
[78] = locus YHR087W, strain rtc3, hits give low values
[79] = locus YJR043C, strain POL32, hits give low values
[80] = locus YJR075W, strain HOC1, hits give low values
[81] = locus YKL190W, strain CNB1, hits give low values
[82] = locus YLR039C, strain RIC1, hits give low values
[83] = locus YLR058C, strain SHM2 (second series), hits give low values
[84] = locus YLR085C, strain ARP6, hits give low values
[85] = locus YLR262C, strain YPT6, hits give low values
[86] = locus YML094W, strain GIM5, hits give low values
[87] = locus YMR219W, strain ESC1, hits give low values
[88] = locus YMR263W, strain SAP30, hits give low values
[89] = locus YNL153C, strain GIM3, hits give low values
[90] = locus YNL298W, strain CLA4 (second series), hits give low values
[91] = locus YNL322C, strain KRE1, hits give low values
[92] = locus YNR030W, strain Alg12, hits give low values
[93] = locus YPL055C, strain LGE1, hits give low values
[94] = locus YPL241C, strain CIN2, hits give low values
[95] = locus YPR135W, strain CTF4, hits give low values
[96] = locus YGR229C, strain SMI1, hits give low values
[97] = locus YMR307W, strain GAS1, hits give low values
[98] = locus YOL006C, strain TOP1, hits give low values

Measured: normalized growth

O=[N+]([O-])c1cc(C(F)(F)F)ccc1Sc1n[nH]c(-c2cc(Cl)cc(Cl)c2)n1
inactive: [1] 0.925 | [2] 0.954 | [3] 0.951 | [4] 0.936 | [5] 0.935 | [6] 0.95 | [7] 0.917 | [8] 0.987 | [9] 0.94 | [10] 0.937 | [12] 0.944 | [13] 0.896 | [14] 0.943 | [18] 0.909 | [19] 0.929 | [20] 0.954 | [22] 0.933 | [30] 0.929 | [32] 0.811 | [34] 0.939 | [40] 0.94 | [46] 0.925 | [48] 0.926 | [49] 0.931 | [51] 0.949 | [53] 0.948 | [54] 0.935 | [56] 0.943 | [61] 0.939 | [65] 0.948 | [67] 0.952 | [68] 0.944 | [69] 0.908 | [70] 0.917 | [71] 0.919
active: [11] 0.537 | [15] 0.578 | [16] 0.329 | [17] 0.716 | [21] 0.207 | [23] 0.678 | [24] 0.541 | [25] 0.129 | [26] 0.147 | [27] 0.131 | [28] 0.231 | [29] 0.472 | [31] 0.228 | [33] 0.15 | [35] 0.203 | [36] 0.16 | [37] 0.298 | [38] 0.426 | [39] 0.201 | [41] 0.601 | [42] 0.223 | [43] 0.164 | [44] 0.602 | [45] 0.293 | [47] 0.399 | [50] 0.133 | [52] 0.497 | [55] 0.14 | [57] 0.194 | [58] 0.164 | [59] 0.673 | [60] 0.155 | [62] 0.32 | [63] 0.26 | [64] 0.255 | [66] 0.166

O=[N+]([O-])c1cc(C(F)(F)F)ccc1Sc1ccc(Cl)cc1
inactive: [72] 1 | [73] 1.01 | [8] 1 | [74] 0.98 | [75] 0.957 | [76] 1.01 | [77] 1.01 | [26] 0.901 | [78] 1.01 | [79] 1 | [80] 1.02 | [81] 1.01 | [82] 0.928 | [83] 1 | [85] 0.967 | [86] 0.97 | [87] 1.01 | [88] 1.01 | [89] 1.02 | [90] 0.995 | [91] 0.996 | [92] 0.978 | [93] 1.04 | [94] 0.967 | [95] 0.97
active: [84] 0.757

O=C(Nc1ccccc1Sc1ccc(C(F)(F)F)cc1[N+](=O)[O-])C(Cl)Cl
inactive: [1] 0.997 | [2] 0.994 | [3] 0.987 | [4] 0.991 | [5] 0.994 | [6] 1.01 | [7] 0.992 | [8] 0.983 | [9] 0.991 | [10] 0.994 | [11] 0.952 | [12] 1 | [13] 0.998 | [14] 0.993 | [15] 0.985 | [16] 0.958 | [17] 0.959 | [18] 0.995 | [19] 0.996 | [20] 0.986 | [21] 0.955 | [22] 0.983 | [23] 0.964 | [24] 0.963 | [25] 0.909 | [26] 0.985 | [27] 0.973 | [28] 1.02 | [29] 0.864 | [30] 0.995 | [31] 0.894 | [32] 0.945 | [33] 0.961 | [34] 0.999 | [35] 0.933 | [36] 1.01 | [37] 0.949 | [38] 0.934 | [39] 0.946 | [40] 0.996 | [41] 1.01 | [42] 0.907 | [43] 0.947 | [44] 0.915 | [45] 0.938 | [46] 0.998 | [47] 0.953 | [48] 0.984 | [49] 0.986 | [50] 0.959 | [51] 0.993 | [52] 0.96 | [53] 0.989 | [54] 0.99 | [55] 0.903 | [56] 0.99 | [57] 0.907 | [58] 0.97 | [59] 1.05 | [60] 0.935 | [61] 0.997 | [62] 0.984 | [63] 0.991 | [64] 0.958 | [65] 0.992 | [66] 1.02 | [67] 0.997 | [68] 0.996 | [69] 0.967 | [70] 0.976 | [71] 0.992

Cc1nc(C(F)(F)F)nc(Sc2n[nH]c(-c3cc(Cl)cc(Cl)c3)n2)c1C
active: [84] 1.25 [resistant]
inactive: [72] 1.03 | [73] 1.01 | locus YCL061C, strain MRC1, hits give low values 1 | [8] 0.996 | [74] 1.01 | [75] 0.996 | [76] 0.985 | [77] 1.01 | [96] 1.01 | [26] 1.02 | [78] 1.03 | [79] 1.01 | [80] 1.02 | [81] 1 | [82] 1.07 | [83] 0.998 | [85] 1.02 | [86] 0.994 | [87] 1.02 | [88] 0.993 | [97] 0.988 | [89] 0.995 | [90] 0.966 | [91] 0.995 | [92] 0.974 | [93] 1.03 | [94] 1.07 | [95] 1.17

Nc1nc(Sc2cc(-n3cccc3)c(Cl)cc2[N+](=O)[O-])n[nH]1
inactive: [72] 0.992 | [73] 1 | [8] 0.998 | [75] 0.997 | [76] 0.994 | [77] 0.995 | [96] 1 | [26] 0.972 | [78] 0.992 | [79] 0.996 | [80] 1.01 | [82] 0.973 | [83] 1 | [84] 0.972 | [85] 1 | [86] 0.983 | [87] 1 | [88] 1.01 | [97] 0.985 | [89] 0.995 | [90] 0.972 | [91] 1 | [92] 0.995 | [98] 1.02 | [93] 0.989 | [94] 0.936 | [95] 0.933

Nc1nc(Sc2ccc(C(F)(F)F)cc2[N+](=O)[O-])n[nH]1
inactive: [72] 0.988 | [73] 0.998 | [8] 1.02 | [75] 0.901 | [76] 1.02 | [77] 1.01 | [26] 1.03 | [78] 0.988 | [79] 1.01 | [80] 1.01 | [81] 1 | [82] 1.07 | [83] 1.01 | [84] 1.16 | [85] 1.03 | [86] 0.995 | [87] 1 | [88] 1.01 | [97] 1.24 | [89] 1.01 | [90] 1.01 | [91] 1 | [92] 0.999 | [98] 1.06 | [93] 0.872 | [94] 1.08 | [95] 0.892
